Screens from PubChem.
The list is not random: actives were taken first. Their share in the collection is about 11%.
IMPase cell inh: IMPase inhibition in cells | P97697 | CHO-M1 cells, IP1 accumulation, HTRF TR-FRET ratio | inhibition (IP1 accumulation), % at 46.1 µM | 120,000 tested, under 10 active; active means well fitted curve in the direction sought with a large enough effect in the signal ratio, not every such curve was filed as active; inconclusive means small, poorly fitted or top-dose-only effect, or a change in a side signal; inactive means no such curve, though single readings can be large or run the other way; the % refers to the signal ratio;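 further: cells stimulated with carbachol in lithium chloride buffer; higher means more IMPase inhibition seen as more IP1 and lower FRET ratio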
Target sequence (P97697 whole entry, looked up): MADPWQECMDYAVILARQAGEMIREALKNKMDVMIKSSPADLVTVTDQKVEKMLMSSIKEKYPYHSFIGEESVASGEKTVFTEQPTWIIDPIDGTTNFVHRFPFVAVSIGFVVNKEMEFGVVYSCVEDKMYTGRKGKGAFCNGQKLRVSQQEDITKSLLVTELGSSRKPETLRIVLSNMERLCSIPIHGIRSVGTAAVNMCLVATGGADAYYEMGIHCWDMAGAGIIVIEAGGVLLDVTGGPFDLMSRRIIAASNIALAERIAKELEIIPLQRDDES
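Carbachol-driven Gq signalling in CHO-M1 cells (2000/well) generates IP1. Compounds that block IMPase raise IP1 and so reduce the FRET signal from Eu-anti-IP1 and d2-IP1 after a 10 min room-temperature lysis.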
ALDH1A1 block: blocks purified human ALDH1A1 activity; P00352; Purified ALDH1A1, NADH fluorescence, propionaldehyde substrate; Potency, µM (top dose mostly 75.3 µM), usual class: inhibitors; hit rate 7.3% among 220,000; active means well fitted inhibition curve with a large enough effect, not every such curve was filed as active; inconclusive means small, poorly fitted or top-dose-only effect, or another doubt; inactive means no such curve, though single readings can be large or run the other way
HPGD inh: blocks human HPGD enzyme activity; P15428; purified HPGD, NADH fluorescence kinetic, PGE2 substrate; hit rate 4.3% among 150,000; AID 894; Potency, µM, actives largely listed as inhibitors; active means well fitted inhibition curve with a large enough effect, not every such curve was filed as active; inconclusive means small, poorly fitted or top-dose-only effect, or another doubt; inactive means no such curve, though single readings can be large or run the other way
Target sequence (P15428 whole entry, looked up): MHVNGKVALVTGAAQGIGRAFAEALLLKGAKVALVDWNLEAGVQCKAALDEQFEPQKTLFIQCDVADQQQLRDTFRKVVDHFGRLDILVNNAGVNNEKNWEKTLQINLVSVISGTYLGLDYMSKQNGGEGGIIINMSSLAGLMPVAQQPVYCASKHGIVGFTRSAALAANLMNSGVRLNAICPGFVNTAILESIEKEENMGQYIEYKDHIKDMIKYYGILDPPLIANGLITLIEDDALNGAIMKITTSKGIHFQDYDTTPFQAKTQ
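20 nM HPGD preincubated 15 min at room temperature with compound in 50 mM Tris-HCl pH 8, 0.01% Tween 20. Started with 1 mM NAD+ and 30 uM prostaglandin E2; NADH fluorescence (360/450 nm) read 5 times over 30-s intervals, last minus first.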
ALOX12 inhib: 12-hLO (ALOX12) enzyme inhibition | P18054 | purified 12-hLO, xylenol orange hydroperoxide absorbance | Potency, µM (top dose mostly 57.1 µM), usual class: inhibitors | hit rate 0.12% among 150,000 | AID 1452; further: nearly all actives have a fitted effect of over 55% in size
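Xylenol orange chromogenic assay: hydroperoxide from 12hLO oxidises Fe(II), giving red-shifted Fe(III)-XO absorbance. Conditions: 150 nM enzyme, 40 uM arachidonic acid, 25 mM Hepes pH 7.0, 0.01% Triton X-100, 30 min, room temperature.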
IMPase Li cell: cell-permeable IMPase inhibitors with lithium potentiation; AID 1457; hit rate 0.35% among 210,000; CHO-M1 cells, IP1 TR-FRET (IP-One), carbachol + lithium; Potency, µM (doses to about 59.4 µM), actives largely listed as inhibitors;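 further: IP1 builds up when IMPase is blocked and the TR-FRET signal falls; nearly all actives have a fitted effect of over 50% in size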
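Test compounds were applied to CHO-M1 cells previously cultured for 16–30 h at 2000 per well. A small lithium amount accompanied them; after 30 min at 37C, IP1 was quantified by TR-FRET.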
PNC assembly inh: blocks assembly of the perinucleolar compartment | PC3M PTB-GFP, PNC prevalence imaging, 16 h; active compounds read low | hit rate 3.1% among 140,000 | activity change (PNC), negative = inhibition, % at 10 µM;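 active means readout at or below -70, meaning at least 70% loss of cells showing the perinucleolar compartment, a nuclear body marking cancer cells; inconclusive means readout between -30 and a set limit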
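Compounds are pinned in duplicate onto adhered PC3M cells stably expressing GFP-tagged PTB and incubated 16 h at 37 C. Cells are then fixed, nuclei stained with Hoechst, and PNC-positive cells counted.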
Hits are given with their value; i = inactive; ? = inconclusive; nt = not tested or not shown; [ ] = another dose, or the depositor's remark. Unless noted, the call rests on the fitted dose curve; in most records, active means well fitted curve in the direction sought with a large enough effect; inconclusive means small, poorly fitted or top-dose-only effect, or another doubt; inactive means no such curve, though single readings can be large; an effect the other way counts as inactive or inconclusive.

SMILES	IMPase cell inh	ALDH1A1 block	HPGD inh	ALOX12 inhib	IMPase Li cell	PNC assembly inh
CO/N=C/C1CCN(c2ncc(C(F)(F)F)cc2Cl)C1=O (stereo unspecified)	nt	32µM	nt	nt	i	nt
O=C(c1cccs1)N1CCN(Cc2ccccn2)CC1	nt	15µM	nt	nt	i	nt
O=C(CCCn1c(=S)[nH]c2ccsc2c1=O)NCc1ccco1	i	i	i	i	i	i
N#C/C(=C\C=C\c1ccccc1[N+](=O)[O-])C(=O)NC1CCCCC1	nt	25.1µM	nt	nt	i	nt
COCC(=O)Nc1nc2ccc(S(C)(=O)=O)cc2s1	i	i	i	i	i	?
CC1O[C@@H](O[C@H]2C(Oc3cc(O)c4c(c3)OC(c3ccc(O)cc3)CC4=O)OC(CO)C(O)C2O)C(O)C(O)C1O (stereo partly specified)	nt	i	i	i	i	nt
C/C(Cc1ccccc1)=N/NC(=O)CCCC(=O)N/N=C(/C)Cc1ccccc1	nt	i	nt	nt	i	nt
Cc1ccccc1NC(=O)c1sc2nc(-c3ccncc3)ccc2c1N	i	nt	nt	nt	nt	nt
O=S(=O)(CCOc1ccccc1)c1nc2ccccc2[nH]1	i	6.3µM	i	i	i	i
CCN(CC)CCNC(=O)CCn1c(=S)[nH]c2cc3c(cc2c1=O)OCO3	i	i	i	i	i	i
COc1ccc(C[C@H]2CN3C(=NC[C@H]3Cc3ccccc3)N2CCNC(=O)CCC2CCCCC2)cc1	nt	10µM	nt	nt	i	nt
Cc1ccc2nc(-c3cccnc3)cc(C(=O)N3CCN(c4ccc([N+](=O)[O-])cc4)CC3)c2c1	nt	8.9µM	nt	nt	i	nt
COc1cccc([C@@H]2Oc3ccc(Br)cc3C(=O)[C@H]2OC(=O)Nc2ccc(C)c(Br)c2)c1	nt	i	i	nt	i	nt
COc1ccc(CCNC(=O)C2CCN(S(=O)(=O)N3CCCCCC3)CC2)cc1OC	i	7.94µM	i	i	i	i
O=c1c(-c2cc(F)cc(F)c2)nc2cnc(N3CCNCC3)nc2n1C1CC1	nt	?	nt	nt	i	nt
Cc1cccc(Oc2ccc(Cl)cc2N)c1	nt	i	nt	nt	i	nt
CCOc1ccc(CCNC(=O)C2CCN(S(=O)(=O)N3CCCCC3)CC2)cc1OCC	nt	?	i	i	i	i
COc1ccc(-c2nnc(SCc3cc(C)ccc3C)n2N)cc1	i	22µM	?	i	i	i
COc1ccc(C[C@@](C)(N)C(=O)O)cc1OC	i	i	i	i	i	nt
CCOc1ccc(-c2nc(-c3cccnc3)no2)cc1	i	i	i	i	i	-100.0
COc1cccc(-c2ccc3ncnc(N(C)C)c3c2)c1	nt	i	nt	nt	i	nt
O=C(Cn1c(Cc2ccccc2)nc2ccccc21)NCc1ccc2c(c1)OCO2	i	16µM	i	i	i	i
Cc1nnc(-c2cnn(-c3ccccc3)c2N)n1Cc1ccncc1	i	i	i	i	i	i
O=C(CCCn1c(=S)[nH]c2ccccc2c1=O)N1CCOCC1	i	i	i	i	i	i
Cc1cccc(NC(=O)CSc2ccc(-c3ccco3)nn2)c1C	i	23.8µM	i	i	i	i
SMILES	IMPase cell inh	ALDH1A1 block	HPGD inh	ALOX12 inhib	IMPase Li cell	PNC assembly inh
COc1cc([C@@H]2[C@H]3CN(C)CC=C3C(C#N)=C(N)C2(C#N)C#N)cc2c1OCO2	i	i	i	i	i	-98.5
COC(=O)c1ccc(CNC(=O)COC(=O)CC23CC4CC(CC(Br)(C4)C2)C3)cc1	nt	13µM	i	i	i	?
COc1ccc([C@@H]2[C@@H](O)[C@H](O)[C@@H](C)N2C)cc1OC	nt	i	i	nt	i	nt
C/C(CC(=O)N(C(C)C)C(C)C)=N\NC(=O)COc1ccc(Cl)cc1Cl	nt	?	nt	nt	i	nt
COc1ccc(-c2cc(C(F)F)n3ncc(C(=O)N4CCc5ccccc54)c3n2)cc1	nt	i	nt	nt	i	nt
O=C(NCc1ccc(F)cc1)c1cnn2ccccc12	i	?	i	i	i	-84.4
Cc1ccc2[nH]c3c(=O)n(N)c(C)nc3c2c1	nt	?	nt	nt	i	nt
CC1CCN(S(=O)(=O)c2ccc(NC(=S)NC(=O)c3ccc(Cl)cc3)cc2)CC1	i	4µM	i	i	i	i
Cc1ccc(S(=O)(=O)N2CCCC2C(=O)OCc2ccco2)cc1 (stereo unspecified)	i	2.82µM	i	i	i	-108.5
N#CCCn1c(=O)c(-c2ccc(F)cc2)nc2cnc(N3CCOCC3)nc21	nt	?	nt	nt	i	nt
O=C(NCCCN1CCOCC1)c1cc2ccccc2o1	i	i	i	i	i	i
O=C(Cn1ncc(Cl)c(Cl)c1=O)N1CCN(S(=O)(=O)c2ccc3ccccc3c2)CC1	i	20µM	nt	i	nt	i
O=C(Nc1ccccc1)c1cc2c(-c3ccccc3)nn(-c3ccccc3)c2s1	i	nt	nt	nt	nt	nt
CC(=O)NCCNc1nc(-c2ccccc2CN(C)C)nc2ccccc12	nt	i	i	i	i	nt
COc1cc2c(cc1OC)CN(CCC(=O)c1ccc(Br)cc1)CC2	nt	0.2µM	nt	nt	i	nt
CCCCC/C=C\C[C@@H]1O[C@H]1C(O)/C=C\C/C=C\CCCC(=O)O (stereo partly specified)	nt	i	i	i	i	nt
COc1ccccc1N(C1=NCCCS1)S(=O)(=O)c1ccc(C(C)(C)C)cc1	nt	0.22µM	nt	nt	i	nt
Cn1c(=O)n(C)c2cc(NS(=O)(=O)c3ccc4c(c3)CCCC4)ccc21	i	1µM	i	?	i	i
O=C1C(=O)N(CCN2CCOCC2)C(c2ccccn2)/C1=C(/O)c1ccc(F)cc1 (stereo unspecified)	i	25µM	i	i	i	i
O=C(CCSc1nc(-c2ccco2)cc(C(F)(F)F)n1)NCC1CCCO1 (stereo unspecified)	i	i	?	i	i	i
NC(=S)Nc1cccc2cnccc12	i	i	i	i	i	i
COc1cc(SC)ccc1C(=O)Nc1ccon1	i	20µM	i	i	i	?
CSc1nc(N)c2ncn([C@@H]3O[C@@H](COP(=O)(O)OP(=O)(O)OP(=O)(O)O)[C@@H](O)[C@H]3O)c2n1	i	nt	nt	i	nt	nt
O=S(=O)(c1ccccc1)N1CCC2(CCCN(Cc3ccccc3)C2)CC1	nt	i	i	i	i	nt
